Among the test systems are NCI-H23 lung; NCI-H226 lung; NCI-H322M lung; HOP-62 NSCLC; NCI-H460 lung; HOP-92 NSCLC; NCI-H522 lung; A549/ATCC NSCLC; 786-0 renal; COLO 205 colon; DU-145 prostate; K-562 leukemia; MALME-3M melanoma; MDA-MB-231 breast; RXF 393 renal; SF-268 CNS; SF-295 CNS; SF-539 CNS; UACC-257 melanoma; M14 melanoma.
Holding throughout (test): NCI-60 one-dose screen, 48 h (100 = growth as untreated, 0 = no growth, -100 = all killed)
Details in all cases: 10 µM unless noted

Compounds without any hit were thinned out: in the full panel of roughly 83,000, 20% have a hit.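 Values shown are percent growth following 48 h exposure of cells in 96-well plates to a single concentration of compound; below 10 was considered active.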 Unmarked numbers belong to inactive results. The source made the active and inactive calls.

For `C=C[C@@H]1C[C@H](O)Cc2c(C)cc(C)cc2N1`, the growth in the assay with NCI-H23 lung is 97.6%; in the assay with NCI-H226 lung, 104%; in the assay with NCI-H322M lung it was 117%; in the assay with HOP-62 NSCLC it was 91.5%; with NCI-H460 lung, 102%; in the assay on HOP-92 NSCLC it was 75.1%. The growth is 101% in the assay with NCI-H522 lung; 98.3% in the assay with A549/ATCC NSCLC; 98.8% in the assay with 786-0 renal; 106% in the assay with COLO 205 colon; 102% in the assay on DU-145 prostate; 92% with K-562 leukemia. The growth was 103% with MALME-3M melanoma; 101% in the assay with MDA-MB-231 breast; 108% in the assay with RXF 393 renal; 97.5% in the assay with SF-268 CNS; 91.9% in the assay with SF-295 CNS; 92.3% in the assay with SF-539 CNS. The results for the growth with UACC-257 melanoma and in the assay on M14 melanoma were 97.6% and 98.9%, respectively.

Consider `CCN(CC)c1ccc(N=O)cc1`, for which the growth in the assay with NCI-H23 lung was 81.7%; with NCI-H226 lung, 101%; with NCI-H322M lung it was 87.7%; with HOP-62 NSCLC, 91.8%; in the assay with NCI-H460 lung, 58.9%; in the assay with HOP-92 NSCLC, 51.9%. For the same compound, the growth is -80.9% (active) with NCI-H522 lung; 59.7% with A549/ATCC NSCLC; 91.8% in the assay with 786-0 renal; 13.9% with COLO 205 colon; 80.9% with DU-145 prostate; 23.5% with K-562 leukemia. For the same compound, the growth with MALME-3M melanoma was 71.1%; in the assay with MDA-MB-231 breast, 47.4%; in the assay with RXF 393 renal it was 72.5%; in the assay on SF-268 CNS, 59.1%; in the assay on SF-295 CNS, 92.7%; in the assay on SF-539 CNS it was 77.2%. Further, the figures for the growth in the assay with UACC-257 melanoma and with M14 melanoma were 33.2% and 75.3%, respectively.

In the case of `COC(=O)c1cc2cc(-c3ccc(OC)cc3)cnc2[nH]1`, the growth was 36.8% in the assay with NCI-H23 lung; 45.1% in the assay on NCI-H226 lung; 50.4% in the assay with NCI-H322M lung; 50.3% in the assay on HOP-62 NSCLC; 6.52% (active) with NCI-H460 lung; 0.19% (active) with HOP-92 NSCLC. The growth in the assay with NCI-H522 lung was -52.2% (active); in the assay on A549/ATCC NSCLC it was 24.9%; with 786-0 renal, 37.1%; in the assay with COLO 205 colon it was 0.277% (active); in the assay with DU-145 prostate, 18.1%; in the assay on K-562 leukemia, 8.43% (active). For the same compound, the growth with MALME-3M melanoma is 56.3%; in the assay on MDA-MB-231 breast it was 57.1%; in the assay with RXF 393 renal, -36.4% (active); with SF-268 CNS, 45.5%; with SF-295 CNS, 0.983% (active); in the assay on SF-539 CNS it was -27.2% (active). The growth in the assay with UACC-257 melanoma was 51.3%; in the assay with M14 melanoma, 14.3%.

Turning to `CCC(C)/C(=C\C#N)NCCCN/C(=C/C#N)C(C)CC` (stereo not given), the growth is 97.3% with NCI-H23 lung; 103% with NCI-H226 lung; 103% with NCI-H322M lung; 106% in the assay on HOP-62 NSCLC; 116% in the assay with NCI-H460 lung; 86.5% in the assay with HOP-92 NSCLC. The growth in the assay on NCI-H522 lung is 83.5%; in the assay with A549/ATCC NSCLC, 103%; in the assay with 786-0 renal it was 98.1%; in the assay with COLO 205 colon, 111%; in the assay on DU-145 prostate, 122%; with K-562 leukemia, 98.8%. Moreover, the growth in the assay with MALME-3M melanoma was 108%; in the assay on MDA-MB-231 breast, 103%; with RXF 393 renal, 115%; in the assay on SF-268 CNS, 113%; with SF-295 CNS, 105%; in the assay on SF-539 CNS, 97.1%. Besides, the figures for the growth in the assay on UACC-257 melanoma and with M14 melanoma were 106% and 96.1%, respectively.

Regarding `Cc1ccc(S(=O)(=O)NCCCNc2cc(-c3cn(C(C)(C)C)nc3-c3cccc(O)c3)ccn2)cc1`, the growth in the assay with NCI-H23 lung is 77%; with NCI-H226 lung, 54.6%; in the assay on NCI-H322M lung it was 87.9%; in the assay with HOP-62 NSCLC, 85.1%; in the assay on NCI-H460 lung it was 29.9%; in the assay on HOP-92 NSCLC, 71%. For the same compound, the growth was 53% in the assay with NCI-H522 lung; 59.6% in the assay with A549/ATCC NSCLC; 56.6% in the assay on 786-0 renal; 8.53% (active) in the assay with COLO 205 colon; 76.1% in the assay on DU-145 prostate; 11.8% in the assay on K-562 leukemia. The growth was 61.9% with MALME-3M melanoma; 62.5% with MDA-MB-231 breast; 60.2% with RXF 393 renal; 54.8% with SF-268 CNS; 51.7% in the assay on SF-295 CNS; 49.7% in the assay with SF-539 CNS. For the same compound, the growth in the assay with UACC-257 melanoma is 72%; in the assay with M14 melanoma, 56.8%.

`CC(C)(C)n1cc(-c2ccnc(NCCCNS(=O)(=O)c3ccc(Cl)cc3)c2)c(-c2cccc(O)c2)n1`: the growth with NCI-H23 lung was 14%; in the assay with NCI-H226 lung, 14%; with NCI-H322M lung, 10.6%; in the assay on HOP-62 NSCLC, 9.75% (active); in the assay with NCI-H460 lung, -66.7% (active); in the assay on HOP-92 NSCLC, -2.33% (active). For the same compound, the growth with NCI-H522 lung was -55.7% (active); in the assay with A549/ATCC NSCLC, 9.33% (active); with 786-0 renal, -35.2% (active); with COLO 205 colon, -86.8% (active); with DU-145 prostate, 13.1%; in the assay with K-562 leukemia, -23.3% (active). Besides, the growth in the assay with MALME-3M melanoma was -44.5% (active); with MDA-MB-231 breast it was -24.4% (active); with RXF 393 renal, -12% (active); in the assay with SF-268 CNS it was 20.7%; with SF-295 CNS, -45% (active); in the assay on SF-539 CNS, -26.1% (active). The growth in the assay on UACC-257 melanoma is -39.3% (active); with M14 melanoma it was -23.2% (active).

For `OCCCCCCNc1ncnc2cc(Cl)ccc12`, the growth in the assay on NCI-H23 lung was 95%; in the assay with NCI-H226 lung it was 84.1%; in the assay with NCI-H322M lung, 105%; in the assay with HOP-62 NSCLC it was 88.5%; in the assay with NCI-H460 lung, 94.2%; in the assay on HOP-92 NSCLC, 74.6%. The growth in the assay on NCI-H522 lung is 87.8%; in the assay on A549/ATCC NSCLC, 95.6%; in the assay on 786-0 renal, 100%; in the assay on COLO 205 colon, 103%; in the assay with DU-145 prostate, 104%; with K-562 leukemia, 84.6%. Further, the growth with MALME-3M melanoma is 100%; in the assay with MDA-MB-231 breast it was 99.7%; in the assay on RXF 393 renal, 116%; in the assay with SF-268 CNS it was 97.2%; with SF-295 CNS, 99%; with SF-539 CNS, 92.8%. Also, the values for the growth with UACC-257 melanoma and in the assay with M14 melanoma were 90.7% and 96.3%, respectively.

Values taken from PubChem BioAssay (NCI).
